# uPA surface inh = qHTS for Inhibitors of Cell Surface uPA Generation. Potency, µM (highest dose often 38.3 µM), inactives show at the highest dose activity change, negative = inhibition, usual class: inhibitors. cell surface uPA generation assay, qHTS. actives 0.31% (n = 330,000); active = well fitted inhibition curve with a large enough effect; inconclusive = small, poorly fitted or top-dose-only effect; inactive = no such curve, though single readings can be large or run the other way; tested in mouse RAW 264.7 cells; note: potency is the fitted concentration of half-maximal effect; % is set by controls: 0 for no effect and ±100 for the full control effect; nearly all actives have a fitted effect of over 55% in size
# MCF10A rereplic = A quantitative high throughput screen for small molecules that induce DNA re-replication in MCF 10a normal breast cells; AID 624296, 2012; actives 2.9% (n = 350,000); MCF 10A DNA re-replication, Hoechst nuclear intensity, 48 h; Potency, µM (series often up to 46.1 µM), for inactives: at the highest dose activity, positive = re-replication, actives largely listed as activators; note: potency is the fitted concentration of half-maximal effect; % of control where 0% means no effect; nearly all actives have a fitted effect of over 50% in size
# SW480 rereplic = A quantitative high throughput screen for small molecules that induce DNA re-replication in SW480 colon adenocarcinoma cells; actives 1.8% (n = 340,000); Potency, µM (highest dose often 46.1 µM), for inactives: top-dose re-replication activation, most hits filed as activators; SW480 DNA re-replication, Hoechst DNA content imaging, 48 h; note: potency is the fitted concentration of half-maximal effect; % of control where 0% means no effect; nearly all actives have a fitted effect of over 55% in size
#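 Compounds, transferred as 23 nL by pin tool, were incubated with cells for 48 hr; DNA content per nucleus was then quantified by Hoechst staining and fluorescence plate imaging.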
# Giardia killer = Small Molecules that selectively kill Giardia lamblia: qHTS | Giardia lamblia trophozoite viability | activity change, % at 7.66 µM, hits read low | AID 540267, 2011 | actives 0.15% (n = 340,000); in the data active = activity change below about -80%; inconclusive = between about -30% and that limit;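 note: parasites exposed to compound for two days anaerobically before the ATP read; % is set by controls: 0 for no effect and ±100 for the full control effect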
#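 Anaerobic 48 hrs incubation at 37 deg C of 100 trophozoites/well with test compounds; ATPLite 1-Step luminescence, 15-30 min RT, reports cellular ATP as viability.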
# Active calls of the source: *; u = inconclusive; x = no result shown; [ ] = dose if it differs, or a comment. Rows were chosen to be rich in hits. Some 4.3% of all compounds tested hit in one or more screens of this group. Unless noted, calls come from the whole dose curve; as a rule, active = well fitted activation curve with a large enough effect; inconclusive = small, poorly fitted or top-dose-only effect; inactive = no such curve, though single readings can be large or run the other way.
SMILES,uPA surface inh,MCF10A rereplic,SW480 rereplic,Giardia killer
O=C(C[C@@H]1C/C=C\C[C@@H](Cc2ccc(F)cc2)C(=O)OC[C@H]2CCCN2C1=O)NCCO,19.7%,-3.4%,-4.5%,10.7
CCOc1ccc(NC(=O)CN(C)C(=O)C(C)Oc2ccc(Cl)cc2)cc1OCC (centres undefined),14.7%,1.2%,-27.6%,0.5
CC1(C)Cc2nc3sc4c(SCC(=O)O)ncnc4c3cc2CO1,2.24µM*,-3.3%,-9.7%,u
N#CC1C(=O)NC(=O)C(C#N)C12CCCC(C(F)(F)F)C2 (centres undefined),-3.1%,-1.7%,-5.9%,6.6
O=S1(=O)c2ccc(Br)cc2N2CCC[C@@H]2CN1C1CC1,u,u,0.4%,-3.7
Cc1cc(C)cc(NC(=O)NCC2CCN(Cc3cc(C)ccc3C)CC2)c1,-3.0%,-3.2%,-5.2%,-5.0
COCCOC(=O)c1[nH]c2c(c1C)C(=O)CC(c1ccccc1)C2 (centres undefined),-15.6%,5.8µM*,7.31µM*,3.7
COc1ccc(-c2nc3ccc(C4=C(C)CC(=O)NN4)cc3[nH]2)cc1,x,u,18.8µM*,x
Cc1oc(=O)c(NC(=O)c2ccc(Cl)cc2)cc1C(=O)c1ccccc1,-12.0%,8.2µM*,u,-10.3
COc1cccc(N(C)C(=S)Oc2ccc3c(c2)CCCC3)n1,x,12.5%,6.7%,x
CC(C)Cc1nc2oc3c(Cl)ncnc3c2c2c1CCCC2,2.3%,29.1µM*,9.1%,-11.2
O=C(NCCO)c1ccc2c3n(nc2c1)-c1ccc(Cl)cc1CO3,u,-3.2%,-17.9%[9.22 µM],11.8
Cc1nc(N2CCN(C)CC2)c2sc(=S)n(-c3ccccc3)c2n1,-3.9%,7.6%,1.6%,23.0
Cc1cc(N2CCOCC2)nc2ccc(NC(=O)C3CCCCC3)cc12,x,x,x,15.0
N#CCSc1nc2ccccc2c(=O)n1C1CCCCC1,-4.2%,-1.1%,-0.2%,12.9
Cc1cc(C)c(S(=O)(=O)N2CCN(C(=O)c3cc4ccccc4oc3=O)CC2)c(C)c1,10.9%,u,-10.6%,-19.5
Cn1c(=N)c(S(=O)(=O)c2ccccc2)cc2c(=O)n3ccccc3nc21,-5.4%,18.4µM*,u,7.7
Cc1ccc[n+](C(C)C(=O)Nc2ccc(C)c(C)c2)c1 (centres undefined),6.1%,0.231µM*,-26.6%,-2.5
Cc1cccc(CN2CCc3c([nH]c4ccccc34)C2CC(C)C)n1 (centres undefined),-0.8%,18.4µM*,u,-3.0
Nc1c(C(=O)N/N=C/c2cccnc2)oc2nc(-c3ccco3)cc(-c3ccco3)c12,6.0%,u,u,-2.8
COc1ccc(NC(=O)c2ccc(NC(=O)COC(=O)c3cnc(C)cn3)cc2)cc1,4.3%,-12.3%,u,-8.7
CC(=O)c1ccc(NC(=O)c2sc3nc(N4CCOCC4)c4c(c3c2N)CCCC4)cc1,10.4%,2.31µM*,u,28.4
CCCCCCCCCCCCCCCC[n+]1ccc(/C=N/O)cc1,-12.6%,2.59µM*,20.6µM*,-29.0
O=C(CC(Nc1ccccc1)C(=O)O)c1ccccc1 (centres undefined),-1.4%,22.7%,13.9%,5.7
COC(=O)[C@]1(Cc2ccccc2)N[C@H](CN(C)S(=O)(=O)c2ccc(C(C)(C)C)cc2)[C@@H]2C(=O)N(C)C(=O)[C@@H]21,18.6%,-2.4%,-20.8%,-13.4
SMILES,uPA surface inh,MCF10A rereplic,SW480 rereplic,Giardia killer
COc1ccc(-c2cccc(-c3cc(=O)oc4cc(OC)cc(OC)c34)c2)cc1,0.794µM*,0.206µM*,0.231µM*,6.6
COc1cc(C2c3cc4c(cc3OC(NNC(N)=S)C2C)OCO4)cc(OC)c1OC (centres undefined),-11.4%,1.46µM*,2.59µM*,-14.5
Cc1cc(N2CCN(C)CC2)nc2ccc(NC(=S)N3CCN(c4ccc(F)cc4)CC3)cc12,-8.2%,u,u,-84.6*
CCOc1ccc(NC(=O)N(Cc2cn(CC)c3ccccc23)C2CCCCCC2)cc1,x,x,x,0.8
O=C(Nc1ccc(F)c(Cl)c1)C1CCCC1,-3.7%,u,5.8µM*,16.8
Cc1cc(S(=O)(=O)N2CCCCC2CCNC(=O)C(=O)NCC2CCCO2)ccc1F (centres undefined),0.8%,0.5%,-1.7%,6.2
O=C(NC1CC1)c1ccc(-c2nc3ccccc3s2)s1,-12.8%,0.5%,-2.5%,-100.0*
COc1ccc(NS(=O)(=O)c2cc(OC)ccc2OC)cc1,-2.0%,0.7%,-5.6%,-10.5
CCc1ccc(NC(=O)Cn2cc([N+](=O)[O-])nc2C)cc1,-15.5%,6.0%,-18.3%,-0.9
CCOC(=O)c1ccccc1OC(=O)CS(=O)c1ccccc1[N+](=O)[O-] (centres undefined),5.4%,-15.8%,13.9%,-4.2
COc1ccc(-c2csc(N(CC(C)C)C(=O)c3ccco3)n2)cc1,0.6%,18.4µM*,u,-14.8
Cn1cc([N+](=O)[O-])c(C(=O)Nc2ccc(-c3nc4ccccc4o3)cc2)n1,-6.9%,3.66µM*,u,0.1
Cc1ccc(S(=O)(=O)Oc2ccc(/C=C(/NC(=O)c3ccccc3)C(=O)O)cc2)cc1,1.2%,-6.0%,4.2%,13.8
Cc1ccc(C(=O)Nc2nc(-c3cc(Cl)sc3Cl)cs2)cc1,-0.9%,25.9µM*,-0.2%,-27.3
COc1ccc(N(C(=O)Cn2cnc3ccccc32)C(C(=O)NC2CCCCC2)c2ccccc2)cc1 (centres undefined),-1.9%,u,23.1µM*,3.8
Cc1cc(NC(=O)CSc2nc3ccccc3c(=O)n2C2CCCC2)no1,-10.2%,1.3µM*,1.3µM*,7.5
O=C(Nc1ccc2oc(-c3ccncc3)nc2c1)c1ccc([N+](=O)[O-])o1,-10.2%,4.11µM*,2.59µM*,-80.1*
O=C(CSc1nnc(-c2ccccc2)c(-c2ccccc2)n1)NCc1ccco1,-9.2%,18.4µM*,19.2%,0.1
CC(Sc1nccn1C)C(=O)Nc1ccc(Cl)cn1 (centres undefined),2.1%,-16.6%,-335.2%,9.2
COc1cc(C2NC(=O)NC(c3ccccc3)=C2C(C)=O)cc(Cl)c1OCC(=O)O (centres undefined),4.2%,10.9%,1.2%,1.2
Cc1ccc2nc(-c3cccc(-c4cccc(Cl)c4)c3)c(NCc3ccccc3)n2c1,u,7.31µM*,22.1%[9.22 µM],-17.5
COc1cc(CC(=O)OCC(=O)c2ccc3c(c2)OCCO3)cc(OC)c1OC,-17.1%,1.3µM*,3.26µM*,-24.7
CSCCC(NS(=O)(=O)c1cccc(C(F)(F)F)c1)C(=O)N(C)CCOc1ccc(Cl)cc1 (centres undefined),u,u,5.8µM*,-2.3
CC(C)C(=O)Nc1ccc(-c2nc3ncccc3o2)cc1,u,17.0%,1.8%,-15.3
CCOc1ccc(NC(=O)c2sc3nc(N4CCOCC4)c4c(c3c2N)CCCC4)cc1,3.7%,23.1µM*,2.91µM*,-1.0
CCN1C[C@@H]2[C@@H]3C(=O)N(Cc4ccccc4)C(=O)[C@@H]3[C@](CC)(C1=O)N2C(=O)c1ccc(Cl)c(Cl)c1,-2.8%,7.9%,7.6%,5.3
CN(C)CCCN(C(=O)/C=C/c1cccs1)c1nc2ccc(F)cc2s1,-8.5%,23.1µM*,u,5.9
Cc1ccc2cc(C#N)c(N3CCCN(C(=O)C4CCCO4)CC3)nc2c1C (centres undefined),1.8%,20.6µM*,19.5%,2.7
